Source: PubChem BioAssay (Tox21)
Results filed as inconclusive are left out. Where a call stands in place of a potency, no number is given. Calls of active or inactive are those of the source. Calls follow the shape of the dose curve; as a rule, active = well fitted cell-killing curve with a large enough effect in the repeat runs; inconclusive = weak or mixed curves, or effect the other way; inactive = flat fitted curve, though single readings scatter.

Assay: qHTS assay to identify small molecule antagonists of the retinoid acid receptor (RAR) signaling pathway - cell viability counter screen (AID 1159551); also: nearly all actives have a fitted effect of over 35% in size
Conditions: C3RL4 cells viability, ATP luminescence (CellTiter-Glo), 6 h; series mostly up to 92.4 µM
Method in brief: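 Luminescent ATP quantitation (CellTiter-Glo) gave cell viability in C3RL4 cells exposed to test chemicals for 6 h at 37 C alongside 1 uM final retinol.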

Row | SMILES | Potency | activity change, negative = cytotoxicity
1 | Nc1ccc(S(=O)(=O)NCc2ccccc2)cc1 | inactive | –
2 | Cc1cccc(C)c1NC(=O)c1cc(S(N)(=O)=O)c(Cl)cc1O | inactive | –
3 | CC(C)(C)S | inactive | –
4 | CCN(CC)C(=O)/C(C#N)=C/c1cc(O)c(O)c([N+](=O)[O-])c1 | inactive | –
5 | CCCCOC(=O)CCCCC(=O)OCCCC | inactive | –
6 | CC(C)(C(=O)c1cccnc1)c1cccnc1 | inactive | –
7 | CC(C)Cc1ccc(CC(=O)O)cc1 | inactive | –
8 | O=C(O)CCS | inactive | –
9 | CC(C)C(=O)OCCOc1ccccc1 | inactive | –
10 | CCC(=O)OCc1ccc(OC)cc1 | inactive | –
11 | CC(=O)c1ccc[nH]1 | inactive | –
12 | Nc1nc(-c2ccc([N+](=O)[O-])cc2)cs1 | inactive | –
13 | CCCCCCCCCCCSCC(=O)O | inactive | –
14 | CC1=CC[C@@]23C[C@@H]1C(C)(C)[C@@H]2CC[C@H]3C | inactive | –
15 | C=Cc1ccc(OC(C)=O)cc1 | inactive | –
16 | C1CCCCC1 | inactive | –
17 | O=C(O)c1cccc(Oc2ccccc2)c1 | inactive | –
18 | O=C1[C@@H]2[C@H]3CC[C@H](C3)[C@@H]2C(=O)N1CCCCN1CCN(c2ncccn2)CC1 | inactive | –
19 | CC(C)COC(=O)COc1cc(Cl)c(Cl)cc1Cl | inactive | –
20 | CCCC(=O)OC(=O)CCC | inactive | –

Row | SMILES | Potency | activity change, negative = cytotoxicity
21 | COc1cc(S(=O)(=O)Nc2ccccc2)c(OC)cc1N | inactive | –
22 | Cc1cc([N+](=O)[O-])ccc1N | inactive | –
23 | CC(=O)OCC1=C(C(=O)O)N2C(=O)[C@@H](NC(=O)CSc3ccncc3)[C@H]2SC1 | inactive | –
24 | COc1ccc(CCN(C)CCCN2CCc3cc(OC)c(OC)cc3CC2=O)cc1OC | inactive | –
25 | Oc1cccc2[nH]ccc12 | inactive | –
26 | Cc1ccc(N(CCO)CCO)cc1 | inactive | –
27 | CC(=O)OCC(C)C | inactive | –
28 | O=C(O)CCC(=O)OC[C@@H](NC(=O)C(Cl)Cl)[C@H](O)c1ccc([N+](=O)[O-])cc1 | inactive | –
29 | Nc1ccc(F)cc1 | inactive | –
30 | CSCC[C@H](NC(=O)[C@H](Cc1c[nH]c2ccccc12)NC(=O)CCNC(=O)OC(C)(C)C)C(=O)N[C@@H](CC(=O)O)C(=O)N[C@@H](Cc1ccccc1)C(N)=O | inactive | –
31 | CC[C@H]1OC(=O)[C@H](C)[C@@H](O[C@H]2C[C@@](C)(OC)[C@@H](O)[C@H](C)O2)[C@H](C)[C@@H](O[C@@H]2O[C@H](C)C[C@H](N(C)C)[C@H]2O)[C@](C)(O)C[C@@H](C)C(=O)[C@H](C)[C@@H](O)[C@]1(C)O | inactive | –
32 | O=C(NS(=O)(=O)/C=C/c1ccccc1)c1ccc(F)cc1Cl | inactive | –
33 | O=C(c1ccccc1)c1ccc(O)cc1 | inactive | –
34 | CC(C(=O)O)c1ccc(C(=O)c2cccs2)cc1 (centres undefined) | inactive | –
35 | O=C1c2ccccc2C(=O)c2c(O)ccc(O)c21 | inactive | –
36 | CC(C)N(C)C | inactive | –
37 | C=CC(=O)O | inactive | –
38 | CCC(Cl)CC(Cl)C(Cl)C(Cl)C(Cl)C(C)Cl (centres undefined) | – | 0.117% [at 19 µM] (inactive)
39 | CCN(CC)CCOC(=O)C(c1ccccc1)c1ccccc1 | inactive | –
